Bioassay records as filed in PubChem.
FBPA Giardia inh: qHTS Assay for Inhibitors of Fructose-1,6-bisphosphate Aldolase from Giardia Lamblia. Potency, µM (titrated, usually from 59.6 µM), inactives show at the highest dose activity, negative = inhibition, hits mostly inhibitors. A8B2U2. purified Giardia FBPA. 0.71% of 290,000 active; note: nearly all actives have a fitted effect of over 55% in size
Target sequence (A8B2U2 whole entry, looked up): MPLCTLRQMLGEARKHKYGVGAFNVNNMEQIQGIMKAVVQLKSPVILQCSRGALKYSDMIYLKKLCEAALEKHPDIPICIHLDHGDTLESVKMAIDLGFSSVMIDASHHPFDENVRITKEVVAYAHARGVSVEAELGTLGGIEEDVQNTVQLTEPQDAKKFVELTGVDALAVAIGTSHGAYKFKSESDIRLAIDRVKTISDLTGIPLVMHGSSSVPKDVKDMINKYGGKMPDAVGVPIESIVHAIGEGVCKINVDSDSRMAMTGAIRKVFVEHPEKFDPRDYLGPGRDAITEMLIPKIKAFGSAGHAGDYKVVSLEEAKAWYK
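Giardia FBPA (40 nM reagent) was preincubated 10 min at RT with compound (up to 57.5 uM final), then substrate plus GAPDH/TPI/NAD/arsenate coupling system with diaphorase/resazurin was added; resorufin fluorescence (525/598 nm) was read after 20 min.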
LmPK inh: qHTS Assay for Inhibitors of Leishmania Mexicana Pyruvate Kinase (LmPK); Q27686; purified LmPK, Kinase-Glo ATP luminescence, 1 h; Potency, µM (doses to about 57.5 µM), inactives show top-dose activity change, negative = inhibition, hits mostly inhibitors; 0.37% of 290,000 active; AID 1721, 2009
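qHTS format; LmPK 0.1 nM; substrates PEP 0.5 mM and ADP 0.1 mM. One-hour room-temperature incubation, then coupled luciferase luminescence; 0.5 nM enzyme wells mark activation.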
Sm TGR inh: qHTS Assay for the Inhibitors of Schistosoma Mansoni Peroxiredoxins | Schistosoma mansoni thioredoxin glutathione reductase (TGR), Q962Y6 | purified TGR, DTNB reduction, TNB absorbance 405 nm | Potency, µM (titrated, usually from 114 µM), without a hit: at the top dose activity change, negative = inhibition, usual class: inhibitors | 3% of 360,000 active | AID 485364, 2010; note: nearly all actives have a fitted effect of over 60% in size
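First, TGR (20 nM dispensed) and NADPH were mixed with compound. Second, a 15 min room-temperature incubation followed. Third, further NADPH and then DTNB were added to start the reaction. Finally, TNB absorbance was monitored kinetically.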
TbPYK inhibitor: qHTS of Trypanosoma Brucei Inhibitors. TbPYK enzyme, Kinase-Glo Plus ATP luminescence, 45 min. pyruvate kinase (Trypanosoma brucei), Q57TT1. AID 624173, 2012. Potency, µM (doses to about 76.8 µM), without a hit: top-dose activity, negative = inhibition, usual class: inhibitors. 0.12% of 410,000 active; note: nearly all actives have a fitted effect of over 50% in size
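Readout: single end-point luminescence (Kinase-Glo Plus, 10 min). Reaction conditions were TbPYK/substrate plus 130 uM ADP, 45 min at RT, pH 7.2 TEA buffer. No-enzyme wells served as controls, and data were normalized before concentration-response fitting.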
RE007 growth inh: qHTS Assay for Inhibitors of the HIV-1 protein Vpr; S. pombe RE007 Vpr strain, BacTiter-Glo ATP luminescence, 24 h; Potency, µM (top dose mostly 92.2 µM), for the others: top-dose activity change, negative = less growth, hits mostly inhibitors; 0.21% of 360,000 active; active = well fitted falling curve with a large enough effect; inconclusive = small, poorly fitted or top-dose-only effect; inactive = no such curve, though single readings can be large or run the other way; note: nearly all actives have a fitted effect of over 50% in size
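Fission yeast RE007 carrying one integrated HIV-1 vpr copy, seeded at OD 0.01 in PMG+AL medium with 23 nL pinned compound. Grown 24 h at 30 degrees; viability read by BacTiter-Glo luminescence after 5 min.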
* hit, by the source's call; u = inconclusive; x = no result shown; [ ] = remark or other dose. The list is not random: actives were taken first. Their share in the collection is about 3.3%. Unless noted, calls come from the whole dose curve; as a rule, active = well fitted curve in the direction sought with a large enough effect; inconclusive = small, poorly fitted or top-dose-only effect, or another doubt; inactive = no such curve, though single readings can be large; an effect the other way counts as inactive or inconclusive. % is set by controls: 0 for no effect and ±100 for the full control effect; potency is the fitted concentration of half-maximal effect.

SMILES | FBPA Giardia inh | LmPK inh | Sm TGR inh | TbPYK inhibitor | RE007 growth inh
CC(Sc1nnc(Cc2cccs2)n1C1CCCCC1)C(=O)N1CCc2ccccc21 (configuration not stated) | -4.3% | 4.0% | -3.2% | -10.5% | 21.1%
O=C(NCC(c1cccs1)N1CCOCC1)c1cccc(S(=O)(=O)Nc2ccc(F)cc2)c1 (configuration not stated) | x | x | x | -9.0% | 1.5%
O=C1c2ccccc2C(O)(Cc2ccccc2)N1Cc1ccco1 (configuration not stated) | 0.6% | 2.3% | 44.7µM* | -12.2% | 10.9%
CCOC(=O)C1CCN(C(c2cccc(F)c2)c2sc3nc(C)nn3c2O)CC1 (configuration not stated) | -6.7% | 5.0% | -7.0% | -5.8% | 1.2%
O=C(/C=C/c1ccc(Br)o1)NCCCN1CCOCC1 | -25.9% | 6.5% | 4.47µM* | -3.3% | -9.6%
O=C(O)CCCC(=O)Nc1nc2n(n1)C(c1ccc(F)cc1)CC(c1ccc(Cl)cc1)N2 (configuration not stated) | 8.9% | 3.7% | -21.9% | 1.2% | -8.1%
COc1ccccc1NC(=O)C1Cc2ccccc2CN1C(=O)c1ccco1 (configuration not stated) | 1.9% | -1.9% | 31.6µM* | 3.4% | -9.9%
COc1ccc2c3c(cccc13)C(=O)N(O)C2=O | 7.2% | -0.4% | 5.9% | -13.8% | x
Cc1cc(C)nc(/N=C(\N)N2CCCCCC2)n1 | 1.6% | 0.4% | 2.4% | -5.7% | -13.3%
Cc1cccc(NC(c2ccc(O)cc2)c2ccc3ccc(C)nc3c2O)n1 (configuration not stated) | -15.1% | 6.6% | 0.355µM* | 9.6% | -1.3%
Oc1cccc(NC(=S)Nc2ccc(SC(F)F)cc2)c1 | -5.2% | -0.1% | u | -1.8% | -4.1%
O=C(CCN1CCC(c2ccccc2)C1)c1ccccc1 (configuration not stated) | -5.8% | 5.6% | 0.0% | -4.6% | -14.6%
CCOc1ccc(C(=O)Nc2ccc(CN3CCOCC3)cc2)cc1Br | -1.4% | 1.0% | -1.1% | -1.2% | -20.7%
COC(=O)CN1C(=O)[C@H]2[C@@H](c3ccc(C)o3)N3C(=O)CN(Cc4ccccn4)C(=O)[C@@]3(C)[C@H]2C1=O | 8.3% | -8.5% | 25.1µM* | -13.1% | 5.8%
Cc1nn(CC(O)Cn2c3c(c4ccccc42)CCN(C)C3=O)c(C)c1Br (configuration not stated) | -17.7% | -9.9% | -9.5% | -3.5% | 0.3%
Clc1ccc(/C=C/c2nc3ccccc3[nH]2)cc1 | -11.7% | 8.91µM* | 25.1µM* | u | u
Cc1cc(NC(=O)CCC(=O)N(Cc2cccs2)C(C(=O)NC2CCCC2)c2ccncc2)no1 (configuration not stated) | 1.3% | -4.8% | -25.0% | 2.1% | -20.9%
CN(C(=O)c1ccc2c(c1)OCO2)C1CCCCC1 | x | -9.6% | -25.8% | 6.1% | 1.8%
COc1ccc(NC(=O)C(OC)c2ccccc2)cc1Cl (configuration not stated) | 0.2% | 1.1% | -13.9% | -0.5% | -5.0%
O=[N+]([O-])c1ccc(N2CCOCC2)c2c1no[n+]2[O-] | x | x | x | -14.7% | 44.7µM*
O=C(Cn1ncc(Cl)c(Cl)c1=O)N1CCc2ccccc21 | -6.1% | -0.4% | 15.8µM* | 0.2% | -0.1%
O=C(CSC1=NCCS1)Nc1cccc(F)c1 | -7.6% | 0.0% | x | 3.4% | 2.9%
N#CCNC1CC(=O)N(c2ccc(F)cc2)C1=O (configuration not stated) | 2.1% | -0.4% | 7.08µM* | -5.1% | 25.1µM*
CCN1C(=O)[C@H]2[C@@H](c3ccc(-c4ccc(OC)cc4)c(OC)c3)N[C@@](C)(C(=O)OC)[C@H]2C1=O | x | x | -30.0% | -0.5% | 9.8%
CC(=O)Nc1ccc(C23CC4CC(CC(C4)C2)C3)cc1 | -1.7% | 3.0% | -7.1% | 0.6% | 9.6%
SMILES | FBPA Giardia inh | LmPK inh | Sm TGR inh | TbPYK inhibitor | RE007 growth inh
COc1ccc(OCC(=O)Nc2nccs2)cc1 | 1.0% | 25.1µM* | 31.4% | -25.2% | -6.0%
Oc1c(/C=C/C=C/C=Nc2ccccc2)sc(=S)n1Cc1ccccc1 | -21.1% | -18.9% | 11.2µM* | 1.0% | -1.2%
CNc1oc(-c2ccccc2F)nc1S(=O)(=O)c1ccc(C)cc1 | x | 0.2% | 14.1µM* | -7.1% | 5.7%
Cc1cc(C)nc(-n2nc(C)cc2NC(=O)CN2CCCC(C)C2)n1 (configuration not stated) | -0.1% | 5.4% | 25.1µM* | -16.5% | -11.2%
O=C1/C(=C/c2ccco2)SC(=S)N1CC1CCCO1 (configuration not stated) | u | 5.7% | 20µM* | -9.9% | 9.0%
O=C(COc1ccc(Cl)cc1)N1CCN(Cc2ccc3c(c2)OCO3)CC1 | -1.1% | -3.2% | -12.0% | 17.7% | 7.4%[18.4 µM]
Cc1noc(C)c1S(=O)(=O)Nc1cccc(C(F)(F)F)c1 | 0.5% | 1.0% | 2.3% | -8.5% | 11.4%
CCc1cc2c(=O)[nH]c(-c3ccccn3)nc2s1 | 14.0% | -10.7% | -6.9% | 0.5% | 31.6µM*
N#CC1=C2SCN(Cc3ccco3)CN2C(=O)CC1c1cccc2ccccc12 (configuration not stated) | u | -7.3% | -32.6% | u | -2.9%
N#CC1(N2CCCCC2)CCCCC1 | x | x | x | 6.5% | x
CC(=O)Nc1ccc(-c2ccnc3c2CC(C)(C(=O)Nc2cccc(C(C)=O)c2)O3)cc1 (configuration not stated) | x | x | x | 1.1% | 5.2%[18.4 µM]
CCCCOc1ccc(C(O)(CCN2CCOCC2)c2ccccc2)cc1 (configuration not stated) | 1.8% | 3.2% | 14.1µM* | 0.0% | -5.2%
CCSc1nc(O)c(C2OC(=O)c3c2ccc(OC)c3OC)c(=O)n1-c1ccccc1 (configuration not stated) | 7.1% | 3.1% | 7.08µM* | 1.4% | -7.4%
COc1ccc(C(=O)Nc2ccc(S(=O)(=O)N(Cc3ccccc3)c3ccccc3)cc2)cc1 | x | x | -6.0% | 1.4% | x
CC1Oc2ccccc2OC1(O)c1ccccn1 (configuration not stated) | 1.6% | 0.7% | 3.9% | 6.0% | 14.7%
CCOc1ccc(C2c3c(oc4ccccc4c3=O)C(=O)N2CCCN2CCOCC2)cc1OCC (configuration not stated) | -17.1% | -0.1% | 22.4µM* | -9.1% | 8.1%
Cc1ccc(S(=O)(=O)/N=C2\C=C(Nc3cccc(C(=O)O)c3)C(=O)c3ccccc32)c(C)c1 | u | -22.5% | u | -20.9% | -4.0%
